The structures appear in SMILES notation. Results filed as inconclusive are left out. Calls of active or inactive are those of the source. Unless noted, calls come from the whole dose curve; as a rule, active = well fitted curve in the direction sought with a large enough effect; inconclusive = small, poorly fitted or top-dose-only effect, or another doubt; inactive = no such curve, though single readings can be large; an effect the other way counts as inactive or inconclusive.

Assay [1] concerns the target Lysosomal acid glucosylceramidase (Homo sapiens) (UniProt P04062). Description: Glucocerebrosidase-p2 (AID 348; in the data active = potency below about 10 µM; note: potency is the fitted concentration of half-maximal effect). To be noted: purified GBA, blue fluorogenic substrate, 40 min. Summed up: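 Compounds titrated from 0.6 nM upwards against 0.2 nM enzyme in pH 5.9 citric acid/KH2PO4, taurocholate, tween-20; blue fluorogenic substrate 80 uM, 40 min room temperature, stopped and read Ex 365/Em 440 for AC50.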

A short description of assay [2]: AP1 Signaling Pathway (AID 357; active = well fitted curve in either direction with a large enough effect, not every such curve was filed as active;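 note: ME-180 reporter cells stimulated with EGF at its EC50 level; % is set by controls: 0 for no effect and ±100 for the full control effect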). To be noted: ME-180 AP-1-bla reporter, EGF-induced, beta-lactamase ratio, 5 h; at 7.69 µM (top of the series) unless noted. Summed up:
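AP-1-bla ME-180 cells, Opti-MEM + 0.5% dialyzed FBS, plated overnight 37 °C. Cpd titration + EC50 EGF, 5 h 37 °C. CCF4 2.5 h RT; ex 405, em 460/530 ratio → %activity, AC50.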

Assay [3] can be described thus: Stat Signaling Pathway (AID 446; active = well fitted curve in either direction with a large enough effect, not every such curve was filed as active;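 note: ME-180 cervical cancer cells given 40 pM IL-6 alongside compound; SIE-controlled beta-lactamase reporter measured as 460/530 nm FRET emission ratio; % is set by controls: 0 for no effect and ±100 for the full control effect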). To be noted: ME-180 SIE beta-lactamase reporter, IL-6 stimulated, 5 h; at 7.69 µM (top of the series) unless noted. In a few lines: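 ME-180 SIE-bla cells; overnight plating; cpd + IL-6 40 pM, 5 h, 37 C; LiveBLAzer 2.5 h RT; 460/530 nm emission ratio. Normalized to 300 pM IL-6 and 125 nM JAK inhibitor controls.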
The target in assay [4] is Glucocorticoid receptor (Homo sapiens) (UniProt P04150). The assay is described as follows: GR-GFP Redistribution (AID 450;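 active = compounds whose dose series gives a full or clear partial fitted curve of increased nuclear translocation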; note: potency is the fitted concentration of half-maximal effect). To be noted: U2OS GR-GFP nuclear translocation, laser cytometry, 2 h.
Assay [5] has the same target. The assay is described as follows: GR-EFC Redistribution (AID 451; calls by dose curve; note: potency is the fitted concentration of half-maximal effect). To be noted: CHO-K1 GR-EFC translocation, beta-gal luminescence, 2 h. In a few lines: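 CHO-K1 cells stably expressing nuclear-localized β-gal enzyme acceptor and GR fused C-terminally to the enzyme donor fragment; ligand-driven nuclear translocation restores β-gal by complementation. Compounds titrated up to 46 uM final, 2 h at 37 °C; luminescence read.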

Assay [6] concerns the target Mitogen-activated protein kinase 10 (Mus musculus) (UniProt Q61831). The assay is described as follows: JNK3 AlphaScreen Assay (AID 530; active = well fitted curve in either direction with a large enough effect, not every such curve was filed as active;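 note: kinase came from lysate of stimulated human HepG2 cells; signal reports phosphorylation of biotinylated GST-cJun 1-79 at Ser73 with 10 µM ATP; % is set by controls: 0 for no effect and ±100 for the full control effect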). To be noted: JNK3 lysate, c-Jun phosphorylation; series mostly up to 57.1 µM. In a few lines: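 Inhibitors reduce antibody binding to phosphorylated biotin-cJun, lowering AlphaScreen luminescence. Lysates from HepG2 cells pre-activated by IL-1beta plus TNF-alpha supplied JNK3; compounds were titrated.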
(In general: In Alpha technology, singlet oxygen from a donor bead excites a nearby acceptor bead.)

Assay [7] has as its target 3',5'-cyclic-AMP phosphodiesterase 4B (Homo sapiens) (UniProt Q07343). Description: qHTS Assay for Inhibitors of PDE-IV (AID 607; active = well fitted activation curve with a large enough effect in the main read-out, with a control signal flat, not every such curve was filed as active; note: % of control where 0% means no effect). To be noted: HEK293 ACTOne CNG channel cells, membrane potential fluorescence; series mostly up to 22.9 µM. Summed up:
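ACTOne HEK293 cells carry a modified cAMP-gated CNG channel and express endogenous PDE4; plated 1000 cells/well, compounds up to 22.9 uM final. Membrane-potential dye fluorescence (ex 535/em 590) was read; parental cells received 10 uM forskolin + 100 uM RO 20-1724.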
In general terms: In qHTS, concentration-response curves come from the screen itself.

Assay [8] concerns the target Cytochrome P450 3A4 (Homo sapiens) (UniProt P08684). The assay is described as follows: qHTS Assay for Activators of Cytochrome P450 3A4 (AID 885). Note: nearly all actives have a fitted effect of over 65% in size. The settings on record: recombinant CYP3A4, Luciferin-PPXE luminescence, 60 min; series mostly up to 57.1 µM. In a few lines:
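20nM CYP3A4 + 25uM Luciferin-PPXE (=KM), 200mM KPO4; cpd 10 min RT; NADPH regen, 60 min RT; stop w/ detection buffer, 20 min; luminescence. Normalized to 57 uM ketoconazole.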

Assay [9] can be described thus: Counterscreen qHTS for small molecule stabilizers of the endoplasmic reticulum resident proteome: GLuc-NoTag assay (AID 1508627).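 Note: 0% = thapsigargin alone and -100% = DMSO vehicle control.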 The settings on record: Gaussia luciferase NoTag secretion counterscreen, luminescence, thapsigargin 100 nM for final 4 h; series mostly up to 76.4 µM. In a few lines: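 SH-SY5Y cells stably expressing constitutively secreted GLuc (no SERCaMP tag) were pre-incubated 5 h, treated with compound for 19 h, then 100 nM thapsigargin for 4 h at 37C; medium GLuc read by coelenterazine luminescence.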
(A counterscreen serves to expose hits that act by an unwanted route or on another target.)

Assay [10] can be described thus: Confirmatory qHTS for small molecule stabilizers of the endoplasmic reticulum resident proteome: Secreted ER Calcium Modulated Protein (SERCaMP) assay (AID 1508628). Note: nearly all actives have a fitted effect of over 40% in size. Note: potency is the fitted concentration of half-maximal effect. To be noted: SERCaMP secreted luciferase ER calcium/proteostasis reporter; series mostly up to 76.3 µM. In a few lines: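 SH-SY5Y cells stably expressing GLuc-SERCaMP, treated 16 h with compound (primary 1.53, 7.67, 38.3 uM; confirmation 11 concentrations, up to 76.6 uM), then 100 nM thapsigargin for 4 h. Secreted Gaussia luciferase in medium read by coelenterazine luminescence.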

A short description of assay [11]: qHTS Assay for Lipid Storage Modulators (AID 1519; calls by dose curve). To be noted: Drosophila S3 cells, BODIPY lipid droplet/cell ratio, laser cytometry, cells loaded with oleic acid; for activity change, negative = inhibition: at 57.5 µM (top of the series). In a few lines: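 Cells seeded at 5,000 per well were treated with compounds over a concentration series and loaded with oleic acid (400 uM, as added). Lipid droplet fluorescence (488 nm excitation, 500-530 nm channel) was read by laser-scanning cytometry and normalized to 20 uM Triacsin C.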

Assay [12] deals with Cytochrome P450 1A2 (Homo sapiens) (UniProt P05177). Description: p450-cyp1a2 (AID 410; calls by dose curve; note: potency is the fitted concentration of half-maximal effect). The settings on record: recombinant CYP1A2, luciferin-ME demethylation, luminescence; series mostly up to 57 µM. Summed up:
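Luminescent readout of luciferin formed from Luciferin-ME by human CYP1A2; data normalized against complete inhibition by 57 uM furafylline. Enzyme 20nM, substrate 100uM at Km, 100mM KPO4 buffer, 60 min reaction at room temperature.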

Assay [13] can be described thus: NFAT Signaling Pathway (AID 444; active = well fitted curve in either direction with a large enough effect, not every such curve was filed as active;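 note: carbachol stimulus at about its EC50 of 1 µM final; % is set by controls: 0 for no effect and ±100 for the full control effect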). To be noted: Jurkat NFAT-bla M1, carbachol, beta-lactamase ratio, 5 h; at 7.69 µM (top of the series) unless noted. Summed up:
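Jurkat cells carrying an NFAT-driven β-lactamase reporter and co-transfected muscarinic M1 receptor were treated with compound plus carbachol (1 uM final, an EC50 level) for 5 h at 37 °C. CCF4 loading followed for 1 h at RT; 460/530 nm ratio gave %activity.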

The nature of assay [14]: Confirmation and Secondary Assay for Modulators of Hemoglobin Beta Chain Splicing at IVS2 654 locus (AID 910).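 Note: per-well total GFP intensity by laser scanning cytometry after 2-day treatment; % of control where 0% means no effect.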 The settings on record: HeLa EGFP-654 splicing reporter, GFP fluorescence, 48 h; series mostly up to 38.3 µM. In a few lines:
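HeLa cells stably carrying EGFP interrupted by mutant beta-globin IVS2-654 intron (CMV-driven) were treated with compound for 2 days at 37C; corrected splicing was scored as total peak GFP intensity per well (488 nm excitation, 500-520 nm emission).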

The nature of assay [15]: qHTS Assay for Identification of Small Molecule Agonists for Hypoxia Response Element Signaling Pathway (AID 914; active = well fitted activation curve with a large enough effect in the signal ratio, with a control signal flat, not every such curve was filed as active; the % refers to the signal ratio; note: % of control where 0% means no effect). The settings on record: ME-180 (cervical carcinoma) HRE-bla reporter, beta-lactamase ratio, CoCl2, 17 h; activation: stronger effect = higher value. Summed up: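 qHTS titration; ME-180 HRE-bla cells; EC50 CoCl2 co-treatment, 17 h at 37 degrees Celsius; CCF4 dye, ex 405nm, em 460nm and 530nm; %Activity from ratio; AC50.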

A short description of assay [16]: Confirmation and Secondary Assay for Modulators of Hemoglobin Beta Chain Splicing at IVS2 705 locus (AID 930).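 Note: GFP fluorescence per well restored by corrected splicing of the IVS2-705 intron in EGFP; % of control where 0% means no effect.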 To be noted: HeLa EGFP-705 splicing reporter, GFP fluorescence, 48 h; series mostly up to 38.3 µM. Summed up: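 Secondary splice-site specificity test uses HeLa expressing CMV-driven EGFP interrupted by IVS2-705; cells were treated 2 days at 37C with 500 nM antisense PNA as positive control.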

Assay [17] concerns the target Ubiquitin carboxyl-terminal hydrolase 1 (Homo sapiens) (UniProt O94782). The assay is described as follows: Inhibitors of USP1/UAF1: Pilot qHTS (AID 504865). Note: nearly all actives have a fitted effect of over 35% in size. Note: potency is the fitted concentration of half-maximal effect. The settings on record: purified USP1/UAF1, Ub-rhodamine cleavage fluorescence; series mostly up to 54.9 µM. Summed up:
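USP1/UAF1 complex (1nM) preincubated with compound 15 min at room temperature, then Ub-Rho substrate (150nM final) added. Fluorescence read kinetically at 480/540 nm, 6 reads every 60 seconds. Buffer: 50mM HEPES pH 7.8, 0.5mM EDTA, 0.1 mg/ml BSA, 1mM TCEP, 0.01% Tween-20.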

A short description of assay [18]: Cell Viability qHTS for small molecule stabilizers of the endoplasmic reticulum resident proteome (AID 1508629). The settings on record: cell viability counter-screen, 100 nM thapsigargin for final 4 h.
Assay [19] addresses Dual specificity protein kinase CLK4 (Homo sapiens) (UniProt Q9HAZ1). Description: qHTS Assay for Inhibitors of CDC-like Kinase 4 (Kinase-Glo Assay) (AID 1770). Note: % is set by controls: 0 for no effect and ±100 for the full control effect; nearly all actives have a fitted effect of over 65% in size. The settings on record: recombinant Clk4, Kinase-Glo ATP depletion luminescence; series mostly up to 66.7 µM. Summed up:
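Recombinant human Clk4 (25 nM) phosphorylated RS repeat peptide (100 uM) with 1 uM ATP in Tris pH 7.5/MgCl2/EGTA/DTT/Triton buffer for 4.5 h at room temperature. Residual ATP was quantified by Kinase-Glo luciferase luminescence.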

The target is the same in assay [20]. Description: qHTS Assay for Inhibitors of CDC-like Kinase 4 (ADP-Glo Assay) (AID 1771). Note: % is set by controls: 0 for no effect and ±100 for the full control effect; nearly all actives have a fitted effect of over 70% in size. The settings on record: recombinant CLK4, ADP-Glo luminescence; series mostly up to 80 µM. In a few lines:
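Luminescence from ADP-Glo reports ADP produced by 25 nM Clk4 acting on 100 uM RS repeat peptide with 1 uM ATP over 1 hr at room temperature; residual ATP is depleted before ADP is converted to ATP for detection.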

The target is the same in assay [21]. The assay is described as follows: qHTS Assay for Inhibitors of CDC-like Kinase 4 (ADP-FP Assay) (AID 1795). Note: % is set by controls: 0 for no effect and ±100 for the full control effect; nearly all actives have a fitted effect of over 60% in size. To be noted: Transcreener ADP fluorescence polarization; series mostly up to 50 µM. Summed up:
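Recombinant human Clk4 (6.25 nM) phosphorylated RS repeat peptide (100 uM) with 1 uM ATP in Tris pH 7.5/MgCl2/EGTA/DTT/Triton buffer for one hour. ADP was quantified by Transcreener competitive fluorescence polarization against an ADP calibration curve.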

Where [22] appears, read: measured here: cell count channel max response.
Where [23] appears, read: measured here: lipid channel max response.

Sequence of Glucocorticoid receptor (Homo sapiens) (P04150 whole entry, looked up, the tested form may be a part): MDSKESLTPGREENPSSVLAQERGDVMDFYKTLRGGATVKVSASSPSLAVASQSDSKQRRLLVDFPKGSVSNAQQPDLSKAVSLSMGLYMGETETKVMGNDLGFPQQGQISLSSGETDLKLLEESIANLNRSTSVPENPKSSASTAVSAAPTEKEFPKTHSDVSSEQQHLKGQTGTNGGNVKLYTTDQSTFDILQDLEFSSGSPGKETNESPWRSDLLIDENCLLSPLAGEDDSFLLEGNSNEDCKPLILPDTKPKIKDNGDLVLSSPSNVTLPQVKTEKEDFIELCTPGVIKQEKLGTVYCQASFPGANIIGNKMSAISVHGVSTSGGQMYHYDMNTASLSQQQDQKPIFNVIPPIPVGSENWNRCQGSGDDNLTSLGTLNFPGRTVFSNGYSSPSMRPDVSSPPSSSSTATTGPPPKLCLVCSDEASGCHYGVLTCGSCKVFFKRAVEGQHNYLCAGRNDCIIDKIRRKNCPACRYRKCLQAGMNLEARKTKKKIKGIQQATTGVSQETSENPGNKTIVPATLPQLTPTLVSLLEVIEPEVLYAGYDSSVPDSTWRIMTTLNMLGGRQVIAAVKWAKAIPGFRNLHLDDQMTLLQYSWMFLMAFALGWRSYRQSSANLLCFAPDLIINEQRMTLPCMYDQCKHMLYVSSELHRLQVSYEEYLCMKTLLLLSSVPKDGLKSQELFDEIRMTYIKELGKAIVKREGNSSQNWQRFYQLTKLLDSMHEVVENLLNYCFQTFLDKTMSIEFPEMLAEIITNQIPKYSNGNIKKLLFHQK
Sequence of Dual specificity protein kinase CLK4 (Homo sapiens) (Q9HAZ1 whole entry, looked up): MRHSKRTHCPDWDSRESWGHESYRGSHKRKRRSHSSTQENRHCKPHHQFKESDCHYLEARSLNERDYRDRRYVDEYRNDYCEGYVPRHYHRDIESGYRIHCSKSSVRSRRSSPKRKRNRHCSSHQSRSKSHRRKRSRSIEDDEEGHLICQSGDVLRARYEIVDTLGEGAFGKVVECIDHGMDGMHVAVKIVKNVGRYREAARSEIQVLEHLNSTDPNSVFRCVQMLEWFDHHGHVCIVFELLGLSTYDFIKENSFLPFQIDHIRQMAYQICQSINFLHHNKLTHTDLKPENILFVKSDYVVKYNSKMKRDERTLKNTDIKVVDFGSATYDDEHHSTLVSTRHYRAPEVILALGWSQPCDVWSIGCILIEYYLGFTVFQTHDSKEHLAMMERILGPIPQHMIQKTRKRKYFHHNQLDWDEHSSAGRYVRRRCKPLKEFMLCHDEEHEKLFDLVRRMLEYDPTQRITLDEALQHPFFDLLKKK
Sequence of Cytochrome P450 1A2 (Homo sapiens) (P05177 whole entry, looked up): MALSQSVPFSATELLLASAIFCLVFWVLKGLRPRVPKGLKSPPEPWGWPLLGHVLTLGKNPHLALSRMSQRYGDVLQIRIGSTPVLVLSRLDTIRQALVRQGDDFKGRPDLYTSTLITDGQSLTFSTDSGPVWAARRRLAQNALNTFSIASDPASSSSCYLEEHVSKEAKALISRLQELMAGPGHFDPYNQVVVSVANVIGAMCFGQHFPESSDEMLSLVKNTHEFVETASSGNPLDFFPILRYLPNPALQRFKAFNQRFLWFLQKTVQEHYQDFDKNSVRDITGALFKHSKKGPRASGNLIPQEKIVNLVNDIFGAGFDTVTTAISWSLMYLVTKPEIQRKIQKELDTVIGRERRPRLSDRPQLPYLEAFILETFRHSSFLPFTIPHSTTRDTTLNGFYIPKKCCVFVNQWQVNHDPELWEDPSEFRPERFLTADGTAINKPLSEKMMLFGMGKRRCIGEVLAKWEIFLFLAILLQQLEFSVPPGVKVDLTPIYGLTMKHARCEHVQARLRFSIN
Sequence of 3',5'-cyclic-AMP phosphodiesterase 4B (Homo sapiens) (Q07343 whole entry, looked up): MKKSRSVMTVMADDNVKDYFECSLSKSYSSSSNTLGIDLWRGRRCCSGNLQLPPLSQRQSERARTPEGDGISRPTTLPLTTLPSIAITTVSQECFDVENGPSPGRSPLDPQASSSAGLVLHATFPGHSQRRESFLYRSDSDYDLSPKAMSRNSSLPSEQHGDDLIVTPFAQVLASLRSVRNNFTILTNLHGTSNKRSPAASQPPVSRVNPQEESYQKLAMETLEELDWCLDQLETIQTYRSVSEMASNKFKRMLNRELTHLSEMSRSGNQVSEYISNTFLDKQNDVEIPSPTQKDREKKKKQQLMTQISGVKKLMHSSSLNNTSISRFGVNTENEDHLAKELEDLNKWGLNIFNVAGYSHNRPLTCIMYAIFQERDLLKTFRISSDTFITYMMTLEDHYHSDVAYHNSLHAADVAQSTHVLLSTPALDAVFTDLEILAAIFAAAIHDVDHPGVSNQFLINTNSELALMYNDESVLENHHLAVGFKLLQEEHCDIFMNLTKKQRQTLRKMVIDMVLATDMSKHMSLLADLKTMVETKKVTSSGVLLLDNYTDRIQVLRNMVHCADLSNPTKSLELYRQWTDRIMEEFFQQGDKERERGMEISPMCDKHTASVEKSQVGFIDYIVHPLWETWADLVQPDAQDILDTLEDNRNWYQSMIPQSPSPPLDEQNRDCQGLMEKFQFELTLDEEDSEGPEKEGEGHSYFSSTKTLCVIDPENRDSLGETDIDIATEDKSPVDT
Sequence of Lysosomal acid glucosylceramidase (Homo sapiens) (P04062 whole entry, looked up): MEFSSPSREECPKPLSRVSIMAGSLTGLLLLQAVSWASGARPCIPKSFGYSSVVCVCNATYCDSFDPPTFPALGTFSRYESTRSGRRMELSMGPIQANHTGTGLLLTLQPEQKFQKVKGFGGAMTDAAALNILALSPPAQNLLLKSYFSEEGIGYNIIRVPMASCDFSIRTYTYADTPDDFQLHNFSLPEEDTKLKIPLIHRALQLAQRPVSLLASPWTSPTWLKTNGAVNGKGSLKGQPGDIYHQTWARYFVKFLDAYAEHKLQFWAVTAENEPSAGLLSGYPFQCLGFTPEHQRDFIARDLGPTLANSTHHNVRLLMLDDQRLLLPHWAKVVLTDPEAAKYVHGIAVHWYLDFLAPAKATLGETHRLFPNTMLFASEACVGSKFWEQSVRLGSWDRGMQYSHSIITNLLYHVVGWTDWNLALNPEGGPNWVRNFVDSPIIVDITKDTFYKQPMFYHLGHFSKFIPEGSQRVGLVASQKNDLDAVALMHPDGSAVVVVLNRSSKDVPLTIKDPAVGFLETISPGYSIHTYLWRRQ
Sequence of Cytochrome P450 3A4 (Homo sapiens) (P08684 whole entry, looked up): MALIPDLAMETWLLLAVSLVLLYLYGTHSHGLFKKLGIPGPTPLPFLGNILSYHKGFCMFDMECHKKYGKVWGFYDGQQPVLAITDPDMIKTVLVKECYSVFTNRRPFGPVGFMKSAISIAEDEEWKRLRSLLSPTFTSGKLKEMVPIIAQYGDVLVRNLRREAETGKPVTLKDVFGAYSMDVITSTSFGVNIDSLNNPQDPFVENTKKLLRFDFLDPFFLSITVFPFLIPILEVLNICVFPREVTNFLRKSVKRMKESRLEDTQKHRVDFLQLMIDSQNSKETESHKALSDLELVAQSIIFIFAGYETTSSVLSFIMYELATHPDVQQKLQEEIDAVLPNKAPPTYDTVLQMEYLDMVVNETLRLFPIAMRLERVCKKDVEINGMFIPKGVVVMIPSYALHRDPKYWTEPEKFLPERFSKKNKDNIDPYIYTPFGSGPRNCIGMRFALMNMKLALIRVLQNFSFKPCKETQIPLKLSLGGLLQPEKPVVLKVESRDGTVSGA
Sequence of Ubiquitin carboxyl-terminal hydrolase 1 (Homo sapiens) (O94782 whole entry, looked up): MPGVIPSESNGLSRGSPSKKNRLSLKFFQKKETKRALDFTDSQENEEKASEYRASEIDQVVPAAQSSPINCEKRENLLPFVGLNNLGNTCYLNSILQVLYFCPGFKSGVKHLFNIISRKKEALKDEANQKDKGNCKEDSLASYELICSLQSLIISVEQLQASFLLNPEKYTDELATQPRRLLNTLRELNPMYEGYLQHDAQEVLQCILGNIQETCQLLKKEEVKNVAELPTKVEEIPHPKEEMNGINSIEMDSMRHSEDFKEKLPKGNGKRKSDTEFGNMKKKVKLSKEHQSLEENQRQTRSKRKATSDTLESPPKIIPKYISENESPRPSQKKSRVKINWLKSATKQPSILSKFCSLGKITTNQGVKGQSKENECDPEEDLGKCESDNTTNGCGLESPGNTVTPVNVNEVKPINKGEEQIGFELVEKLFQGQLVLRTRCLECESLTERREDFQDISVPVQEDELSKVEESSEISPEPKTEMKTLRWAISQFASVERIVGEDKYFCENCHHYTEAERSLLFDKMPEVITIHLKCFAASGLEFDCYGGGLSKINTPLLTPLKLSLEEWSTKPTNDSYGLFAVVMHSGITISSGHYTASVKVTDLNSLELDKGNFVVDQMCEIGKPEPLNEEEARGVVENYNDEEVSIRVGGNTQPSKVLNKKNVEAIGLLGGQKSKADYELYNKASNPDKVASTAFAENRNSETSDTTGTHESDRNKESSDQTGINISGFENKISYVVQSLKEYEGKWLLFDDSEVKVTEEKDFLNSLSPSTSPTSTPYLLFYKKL

As for `O=c1cnc2cnc(N3CCNCC3)nc2n1Cc1cccs1`, the Potency was > 11.4 µM (inactive) in [1], > 9.22 µM (inactive) in assay [4], > 46 µM (inactive) in assay [5] and 31.6 µM (active) in assay [10]. Further, in assay [2], the activity change, negative = inhibition is -4.82% (inactive). For the same compound, the activity, negative = inhibition in [3] was 0.322% (inactive). Moreover, in [6], the result was inactive. Besides, the Potency entry in [7], in [8] and in assay [9] was “inactive” in each case.

`COc1ccc(-c2nc3cnc(N4CCNCC4)nc3n(-c3ccccc3)c2=O)cc1`: the figures for the Potency in assay [1], in assay [4] and in assay [5] were > 11.4 µM (inactive), > 9.22 µM (inactive) and > 46 µM (inactive), respectively. Moreover, in assay [6], the call was inactive. Moreover, the Potency result in [7], in assay [9] and in assay [10] was “inactive” each time. Besides, in [11], the activity change, negative = inhibition was 3% (inactive). In addition, the max response was determined as 10.3% in assay [11] (setting [22]) and 4.43% in assay [11] (setting [23]).

On to `CN(C)c1ccc(-c2nccc(NCCN3CCOCC3)n2)cc1`, for which the Potency in assay [1] was > 11.4 µM (inactive); in [12], 1.26 µM (active); in assay [4], > 46 µM (inactive); in assay [5], > 46 µM (inactive). Also, the activity change, negative = inhibition in assay [2] is -7.61% (inactive); in assay [13] it was 7.2% (inactive); in assay [11], -20.5% (inactive). The activity, negative = inhibition in [3] was 11.1% (inactive). Besides, the Potency entry in assay [7], in [8], in [17] and in assay [9] was “inactive” throughout. In addition, the result in assay [14] and in [16] was inactive. The activation in assay [15] was -5.52% (inactive). For the same compound, the results for the max response in [11] (setting [22]), in assay [11] (setting [23]) and in assay [18] were -10.5%, -26.5% and 10.1% (inactive), respectively.

As for `Cc1ccccc1-c1nc(N2CCN(C)CC2)c2ccccc2n1`, the Potency was > 11.4 µM (inactive) in [1]; 3.98 µM (active) in assay [12]; > 46 µM (inactive) in assay [4]; > 46 µM (inactive) in assay [5]; 28.2 µM (active) in [17]; 20 µM (active) in assay [10]. In addition, the activity change, negative = inhibition in assay [2] is 5.49% (inactive); in assay [13] it was 0.11% (inactive). Also, in [3], the activity, negative = inhibition is 0.381% (inactive). In [6], the result was inactive. The Potency entry in assay [8], in assay [19], in [20], in assay [21] and in [9] was “inactive” each time.

Consider `CN1CCN(c2ncc3nc(-c4cc(F)cc(F)c4)c(=O)n(-c4ccccc4)c3n2)CC1`, for which the Potency is > 11.4 µM (inactive) in [1], > 9.22 µM (inactive) in assay [4] and > 46 µM (inactive) in [5]. In assay [6], the result was inactive. The activity change, negative = inhibition in assay [11] is 2.22% (inactive). In addition, the values for the max response in assay [11] (setting [22]) and in [11] (setting [23]) were 13.7% and 14.9%, respectively. In addition, the Potency entry in assay [9] and in [10] was “inactive” each time.

Consider `COc1ccc(-n2c(=O)cnc3cnc(N4CCNCC4)nc32)cc1`, for which the Potency in assay [1] was > 11.4 µM (inactive); in [12] it was 12.6 µM (active); in [4], > 9.22 µM (inactive); in [5], > 46 µM (inactive). In addition, the activity change, negative = inhibition in assay [2] is -7.32% (inactive). In addition, in [3], the activity, negative = inhibition is -6.65% (inactive). For the same compound, the outcome in assay [6] was inactive. Also, the Potency result in assay [7] and in assay [9] was “inactive” throughout. Moreover, in [18], the max response was 4.18% (inactive).
